Laboratory results from PubChem BioAssay (NCI).
Compounds without any hit were thinned out: in the full panel of roughly 83,000, 20% have a hit.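 The test compound was applied at a single concentration to cells in 96-well plates for 48 hours, and percent growth was recorded.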 Active and inactive are the calls of the source. The calls were made as follows: active = growth percent below 10; inactive = the rest.

What was measured:
Test in all cases: NCI-60 one-dose screen, 48 h (100 = growth as untreated, 0 = no growth, -100 = all killed)
Details in all cases: 10 µM unless noted
[1] = system: SR leukemia
[2] = system: RPMI-8226 leukemia
[3] = system: OVCAR-5 ovarian
[4] = system: OVCAR-4 ovarian
[5] = system: SK-OV-3 ovarian
[6] = system: IGROV1 ovarian
[7] = system: OVCAR-3 ovarian
[8] = system: HS 578T breast
[9] = system: OVCAR-8 ovarian
[10] = system: NCI/ADR-RES ovarian

Measured: growth

CC(=O)CCS(=O)c1ccccc1 (stereo not drawn)
inactive: [1] 85.1% | [2] 104% | [3] 108% | [4] 106% | [5] 110% | [6] 105% | [7] 101% | [8] 98.4%

Cc1nc(NC(=O)NC2CCCCC2)sc1C(=O)NN
inactive: [1] 131% | [2] 112% | [9] 102% | [4] 109% | [5] 116% | [6] 72.2% | [7] 99.5% | [8] 105% | [10] 118%

N#Cc1ccc(NC2c3ccccc3CC2O)cc1 (stereo not drawn)
inactive: [1] 99.3% | [2] 96.3% | [9] 122% | [3] 113% | [5] 106% | [6] 116% | [7] 129% | [10] 115%

Nc1ccc(S(=O)(=O)c2ccc(NO)cc2)cc1
active: [6] 1.89%
inactive: [1] 129% | [2] 106% | [9] 95.6% | [4] 88.6% | [5] 94.2% | [7] 131% | [8] 97% | [10] 90.3%

Cc1[nH]n(C(=S)Nc2nc3cc(Cl)c(F)cc3s2)c(=O)c1N=Nc1ccc(F)c(Cl)c1
inactive: [2] 70.9% | [9] 103% | [4] 91.5% | [5] 97.8% | [6] 88.4% | [7] 98.2% | [8] 85%
active: [1] -45.2%

CC([C@H]1CCC2C3CCC4C[C@@H](N)CC[C@]4(C)C3CC[C@@]21C)N(C)C (stereo partly drawn)
inactive: [1] 18.5% | [2] 58.7% | [9] 85.7% | [4] 38.4% | [5] 91.1% | [6] 53.1% | [7] 71.5% | [8] 79.1% | [10] 81.5%

O=S(=O)(Cc1cccc2c(CS(=O)(=O)c3ccc(Cl)cc3)cccc12)c1ccc(Cl)cc1
inactive: [1] 94.7% | [2] 96.3% | [9] 71.1% | [4] 100% | [5] 94.7% | [6] 91.4% | [7] 95.9% | [8] 70.8% | [10] 90%

COC(=O)[C@@H]1[C@H](O)[C@H](C)[C@H](O)[C@H](C)/C=C\C=C(C)C(=O)Nc2c(C)c(OC(C)=O)c3c(c2O)C(=O)C(C)=C2OCOC(=C23)C(C)=C[C@@](C)(O)[C@H](O)[C@@H](C)[C@H]1OC(C)=O
inactive: [1] 121% | [2] 97.8% | [9] 104% | [4] 96.4% | [5] 109% | [7] 137% | [8] 127% | [10] 114%
active: [6] 3.5%

NC(=O)CC(NC(=O)COc1ccc(Cl)cc1Cl)C(=O)O (stereo not drawn)
inactive: [1] 115% | [2] 117% | [9] 105% | [4] 112% | [5] 110% | [6] 109% | [7] 106% | [8] 107% | [10] 112%

Nc1nc2cc(O)ccc2n2cc3c(F)cccc3c12
active: [4] -4.95% | [8] -21.4%
inactive: [1] 10.8% | [2] 53.7% | [9] 26.5% | [6] 18.4% | [7] 30% | [10] 15.8%

CN1C(=O)C(=Cc2coc3ccc(Br)cc3c2=O)C(=O)N(C)C1=O
inactive: [1] 126% | [2] 108% | [9] 98.5% | [4] 118% | [5] 96.3% | [6] 101% | [7] 105% | [10] 97.9%

COc1ccc(C2CC(=O)c3c(O)cc(OC4OC(COC5OC(C)C(O)C(O)C5O)C(O)C(O)C4O)cc3O2)cc1O (stereo not drawn)
inactive: [1] 130% | [2] 123% | [9] 94.8% | [4] 103% | [5] 118% | [6] 37.7% | [7] 131% | [8] 106% | [10] 109%

Cc1cc2cn3c4ccc(O)cc4nc(N)c3c2cc1C
inactive: [3] 28.9% | [7] 16.5%
active: [1] -23.5% | [2] -20.1% | [9] 5.39% | [6] 3% | [8] -16.3% | [10] 9.17%

Cc1nc(NC(=S)Nc2ccc(F)cc2)sc1C(=O)NNC(=S)Nc1ccc(F)cc1
active: [2] -16.8%
inactive: [1] 81.6% | [9] 87.4% | [4] 42.8% | [5] 94% | [6] 51.7% | [7] 56.6% | [8] 72.4% | [10] 78.1%

CCCCCN1CCN(C(CC(=O)c2ccccc2)C(=O)c2ccccc2)CC1 (stereo not drawn)
active: [1] 0.154%
inactive: [2] 12.6% | [3] 110% | [4] 107% | [5] 102% | [6] 57.8% | [7] 55.3%

c1cc[c]([Bi]([c]2ccccc2)[c]2ccccc2)cc1
inactive: [1] 102% | [2] 91% | [9] 101% | [4] 89.3% | [6] 107% | [7] 105% | [8] 100% | [10] 98%

CC(O)CCC(C)[N+](=O)[O-] (stereo not drawn)
inactive: [1] 95.8% | [2] 101% | [9] 104% | [4] 103% | [5] 101% | [6] 105% | [7] 108% | [10] 111%

CCOC(=O)c1c(C)oc2ncnc(Nc3ccc(C(=O)NCCc4ccccc4)cc3)c12
inactive: [1] 89.2% | [2] 84.6% | [9] 76.7% | [4] 45.5% | [5] 85.6% | [6] 102% | [7] 97.3% | [8] 51.2% | [10] 76.9%

CCCCCc1ccnc(CC(=O)c2ccc(OC)cc2)c1
inactive: [1] 91.5% | [2] 76.7% | [3] 89.7% | [4] 76.5% | [5] 92.5% | [6] 108% | [7] 93.7% | [8] 107%

CCC(C)C1NC(=O)C(CC(C)C)NC(=O)C(C)NC(=O)C(C(C)C)NC(=O)C(CCCCN)NC(=O)C(CC(C)C)NC(=O)C(C(C)C)NC(=O)[C@H](C)NC(=O)C(C(C)CC)NC(=O)C(CCCN=C(N)N)NC(=O)C(CCCCN)NC(=O)C(CCCN=C(N)N)NC(=O)C(CCCCN)NC(=O)C([C@H](C)CC)NC(=O)C(CCCCN)NC1=O (stereo partly drawn)
active: [1] 2.37% | [2] -35.5% | [7] 8.18%
inactive: [9] 11.7% | [4] 18.4% | [5] 10.4% | [6] 12.4% | [8] 38.9% | [10] 29.3%

CC(C)CSc1nc(-c2ccc(F)cc2)c(C#N)c(N2CCCCC2)n1
inactive: [1] 84.3% | [2] 102% | [9] 94% | [4] 97.1% | [5] 99.6% | [6] 104% | [7] 93% | [8] 99.4% | [10] 88.7%

COc1cc(-c2nc3c(c(C)nc4c3nnn4-c3ccccc3)c(=O)o2)cc(OC)c1OC
inactive: [1] 108% | [2] 105% | [9] 107% | [4] 114% | [5] 115% | [6] 112% | [7] 116% | [8] 103% | [10] 115%

OCC(O)C(O)CC1SCCS1 (stereo not drawn)
inactive: [1] 103% | [2] 122% | [9] 96.3% | [4] 112% | [5] 103% | [6] 107% | [7] 101% | [8] 106% | [10] 102%

COc1ccc(Cn2cc3c(c2-c2ccccc2)CCc2cnoc2-3)cc1N
active: [5] -4.08% | [6] 3.29% | [7] -19.5% | [10] -1.43%
inactive: [1] 11.8% | [2] 23.5% | [9] 30% | [4] 44.5% | [8] 10.4%

O=Nc1c(-c2c(O)[nH]c3cc(Br)ccc23)[nH]c2ccccc12
active: [1] -40.5% | [2] -5.99% | [9] -17.4% | [4] 7.53% | [5] -77.8% | [6] -44.5% | [7] -64.9% | [8] -49.7% | [10] -76.7%

Cc1nc2c(nnn2-c2ccccc2)c2nc(-c3ccccc3)oc(=O)c12
inactive: [1] 105% | [2] 113% | [9] 111% | [4] 115% | [5] 115% | [6] 111% | [7] 117% | [8] 107% | [10] 112%

COC(=O)c1ccc2[nH]c(O)c(C(=Nc3ccc(N(C)C(=O)CN4CCN(C)CC4)cc3)c3ccc4c(c3)OCO4)c2c1
active: [1] 0.377% | [2] -13.7% | [5] -8.57% | [6] 4.12%
inactive: [9] 20.3% | [4] 28.1% | [7] 10.9% | [8] 10.5%

Nc1nc2c(c3cnccc13)C(c1ccc(Cl)c(Cl)c1)Cc1cnccc1-2 (stereo not drawn)
inactive: [4] 14.7%
active: [1] 5.08% | [2] -5.48% | [3] -1.65% | [5] 2.34% | [6] 7.84% | [7] -44.8% | [8] 9.27% | [10] -13.2%

CCc1ccc(C(=Nc2ccc(N(C)C(=O)CN3CCN(C)CC3)cc2)c2c(O)[nH]c3ccc(C(=O)OC)cc23)cc1
inactive: [10] 10.5%
active: [1] -27.7% | [2] -46.9% | [9] -34.5% | [4] -61.3% | [5] -61.5% | [6] -65.4% | [7] -69.9% | [8] -48.7%

COC(=O)C(C)[C@H]1CC[C@@H]2[C@]1(C)CC=C1[C@]23C=C[C@]2(C[C@@H](OC(C)=O)CC[C@]12C)C(C(=O)OC)C3C(=O)OC (stereo partly drawn)
inactive: [1] 55.8% | [2] 60.8% | [9] 95.7% | [4] 85.7% | [5] 111% | [6] 98.2% | [7] 86.4% | [8] 102% | [10] 94.3%
